Results reported in the OligoGym collection.

What follows are sequences tested against USO1 (assay: pooled miR-30 sensor sort-seq; sequence = guide strand). Settings: shRNA.
Note: reference of the scale not given here.

Sequence	sensor-assay potency score (higher = more potent)
TATATTATATAGTATGTCCAAA	-1.01
TAGCATTAGATGTAGATTGGTC	0.084
TAAAATAATTTGTTGCACCTGA	0.172

The sequences below were run against USP2 in the same assay as above. Settings: shRNA.

Sequence	sensor-assay potency score (higher = more potent)
TGAAAGTGTGCCATTCTCCTGT	0.787
TAGGTCTCAGTGTCACTCGGTT	-0.44
TAGTTTTGCAAACTCTTCCACG	-0.662
TTCTCCACATCTGTCGGCCTTT	-0.4
TTTTGCAAACTCTTCCACGAGG	-0.596
TATTTTCTCCACATCTGTCGGC	0.643
TTGGTGAAGAGCCTCATGCAGT	-0.823
TTAGGTCTCAGTGTCACTCGGT	0.557
TAGATATTTTCTCCACATCTGT	-1.14
TAGAACAGTAACCACAATCTGT	-0.00783
ATTGAGTTCATGAAGCACGTGT	0.753

Each sequence was assayed against USP43 in the same assay as above. Settings: shRNA.

Sequence	sensor-assay potency score (higher = more potent)
TAGAACAGGATATAAGCCCCTC	-0.232
TTTCCTTGAGTTTCCTTGCTGT	0.819
TTCGGAGACAAATAGCTGCAGG	-0.652
TTTGCACAAAGCTTTGACCTAG	0.51
TAGCACCTTGCTCTCACTGTGG	-0.424
TAGGTAGGGACACACACAGGAA	-1.19
TTGCTGAGGATAGACTGCTGGA	-0.504
TTGCTGTGTTTGGACCATCTGA	-0.995
TCGTACAGGAAGTCCAGCGGGT	-0.327
TACTCCACCAACTCGACGGAGG	-1.32
TGTAGAACTGAAAACATTCATC	-0.712
TTGCACAAAGCTTTGACCTAGA	0.359
